# Assay outcomes: PubChem, several laboratories
# Hits are enriched below; roughly 0.81% of the tested compounds scored in any of these assays.
# Bcl-2 Bim block: human Bim-Bcl-2 interaction inhibition. 0.06% of 190,000 active. AID 950. Bead-based flow cytometry, Bim peptide-Bcl-2 binding. inhibition, % at 10 µM. P10415; in the data active means inhibition above about 40%;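 further: 0% = no compound wells with probe peptide and 100% = reference peptide inhibitor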
# Bfl-1 Bim block: inhibitors of Bim-Bfl-1 interaction, human | Bead-based flow cytometry, Bim-Bfl-1 binding inhibition | inhibition, % at 10 µM | 0.12% of 190,000 active | AID 1008;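 further: 0% = wells without compound plus tracer and 100% = blocker peptide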
# Target sequence (Q16548 whole entry, looked up): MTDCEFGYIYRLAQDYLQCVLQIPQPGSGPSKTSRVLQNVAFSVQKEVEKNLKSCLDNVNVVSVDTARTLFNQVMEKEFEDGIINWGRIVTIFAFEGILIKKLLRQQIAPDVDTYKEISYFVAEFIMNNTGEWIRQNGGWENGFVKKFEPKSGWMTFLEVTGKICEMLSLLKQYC
# Bcl-XL Bim block: inhibitors of Bim-Bcl-XL interaction, human | 0.04% of 190,000 active | inhibition, % at 10 µM | Bim peptide-Bcl-XL binding, bead flow cytometry, fluorescence
# Target sequence (Q07817 whole entry, looked up): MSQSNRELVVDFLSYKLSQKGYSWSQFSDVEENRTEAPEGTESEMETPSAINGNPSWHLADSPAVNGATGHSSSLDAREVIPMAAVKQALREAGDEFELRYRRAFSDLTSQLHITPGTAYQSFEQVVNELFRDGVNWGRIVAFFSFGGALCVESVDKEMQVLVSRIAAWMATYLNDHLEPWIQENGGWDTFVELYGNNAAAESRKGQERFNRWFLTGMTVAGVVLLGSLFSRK
# Bcl-W Bim block: inhibitors of Bim-Bcl-W interaction, human | Q92843 | bead-based flow cytometry, Bim peptide-Bcl-W binding | inhibition, % at 10 µM | 0.02% of 190,000 active | AID 952;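 further: 0% = bound tracer without compound and 100% = peptide blocker; higher means less fluorescent Bim peptide bound to Bcl-W beads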
# Target sequence (Q92843 whole entry, looked up): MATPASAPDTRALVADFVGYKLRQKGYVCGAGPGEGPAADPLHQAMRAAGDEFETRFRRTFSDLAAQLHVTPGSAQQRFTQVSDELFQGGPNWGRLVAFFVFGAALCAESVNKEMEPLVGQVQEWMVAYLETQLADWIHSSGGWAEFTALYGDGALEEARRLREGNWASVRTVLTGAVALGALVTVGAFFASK
# Bcl-B Bim block: human Bim-Bcl-B interaction inhibition. Q9HD36. bead-based flow cytometry, Bim peptide-Bcl-B binding. inhibition, % at 10 µM. 0.073% of 190,000 active. AID 951;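 further: 0% = tracer peptide without compound and 100% = reference inhibitor peptide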
# BCLXL inh: blocks human Bcl-xL binding to Bim BH3 peptide. GST-Bcl-xL / FITC-Bim BH3 peptide fluorescence polarization. 0.7% of 320,000 active. inhibition, % at 10.9 µM;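 active means inhibition above the mean of all tested compounds plus 3 SD, cutoff set per campaign, cut at about 30% in these data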;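 further: 0% = DMSO wells and 100% = unlabeled Bim-BH3 peptide competitor; inhibitors lower millipolarization by displacing the labeled peptide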
# Starred values were filed as active, the others as inactive; . = no result shown; + = active, no number. Unless noted, no stated cut-off is given here; in the data, active means inhibition above about 40%.
SMILES,Bcl-2 Bim block,Bfl-1 Bim block,Bcl-XL Bim block,Bcl-W Bim block,Bcl-B Bim block,BCLXL inh
COc1ccc(C(=O)COC(=O)Cc2n[nH]c(=O)c3ccccc23)c(OC)c1,.,.,.,.,.,3
O=[N+]([O-])c1ccc(O)c2ncccc12,4,3,-1,2,-7,1
COc1ccc(-c2ccc(CCC(=O)O)n2NC(=O)c2cccs2)cc1,-10,-23,-7,0,-8,0
CCCCn1c(-c2ccc(C(C)(C)C)cc2)nc2cc3[nH]c(=O)c(C(C)C)nc3cc21,.,.,.,.,.,25
CC(C)(C)C(=O)NC1CC2CCCC(C1)N2C(=O)Nc1ccccc1 (configuration not stated),.,.,.,.,.,6
O=[N+]([O-])c1ccc(C2=NN(CCO)C(=Nc3ccc(OC(F)(F)F)cc3)SC2)cc1,.,.,.,.,.,2
Cc1ccccc1NC(=S)N/N=C1\CC(C)(C)Oc2ccc(O)cc21,-3,-2,-7,-4,-5,82*
COc1ccc(N=Nc2nc3ccc(Br)cc3n2C)cc1,2,-1,-5,-3,-2,+
COc1cc(C(F)(F)F)nc2ccc(C#CCOC(=O)Nc3ccccc3)cc12,.,.,.,.,.,36*
Nc1n[nH]c(=S)n1/N=C1/C(=O)Nc2ccccc21,0,4,-2,3,-6,.
COC(=O)c1cccc(NC(=O)COC(=O)CSc2nc(C)cc(C)n2)c1,0,-1,-1,-1,-3,135*
CCN(CC)c1ccc(/C=C(/C#N)c2nc3ccc(C)cc3[nH]2)c(OC(C)C)c1,-17,-15,0,-2,-14,42*
COc1ccc(OCCOC(=O)Nc2ccccc2)cc1,-9,-10,4,0,-7,3
CCOC(=O)c1sc(-c2ccc(C(F)(F)F)cc2)nc1O,.,.,.,.,.,36*
CCn1c(SCC(=O)N2CCCC2)nc2c1c(=O)n(C)c(=O)n2C,-8,-12,-4,1,-4,52*
Nc1ccc(N2CCN(c3ccc(F)cc3)CC2)cc1,5,9,0,4,-2,13
COc1ccc(CCn2c(N)c(C(=O)NCc3ccco3)c3nc4ccccc4nc32)cc1,4,8,0,4,-9,3
CN1CCc2c(sc3c2C(=O)NC(/C=C\c2ccccc2)N3)C1 (configuration not stated),.,.,.,.,.,16
Cc1ccc(-c2nn(CCC(=O)Nc3cccnc3)c(=O)c3ccccc23)cc1,.,.,.,.,.,82*
CCN(CC)c1ccc2cc(NC(=O)CCC(=O)O)c(=O)oc2c1,-2,-3,-3,-3,-1,103*
OCC[C@@H]1C[C@@H](O)[C@H](O)[C@]2(Cc3ccccc3CCO2)O1,.,.,.,.,.,0
CSc1ccccc1NC(=O)CSc1nnc(CNC(=O)c2ccccc2F)n1C,.,.,.,.,.,4
CSCC(C)N1CCC(Oc2cccc(C(=O)NCc3ccccn3)c2)CC1 (configuration not stated),.,.,.,.,.,48*
COc1cc(N=c2ssnc2Cl)c(OC)cc1Cl,3,31,10,8,-13,7
CCOC(=O)C1Nc2ccc(Br)cc2C2C=CCC12 (configuration not stated),.,.,.,.,.,25
SMILES,Bcl-2 Bim block,Bfl-1 Bim block,Bcl-XL Bim block,Bcl-W Bim block,Bcl-B Bim block,BCLXL inh
O=C1c2ccc3c4c(ccc(c24)C(=O)N1c1cccc(O)c1)C(=O)N(c1cccc(O)c1)C3=O,.,.,.,.,.,8
Cc1c(C=O)c2ccccn2c1C(=O)c1ccccc1Cl,.,.,.,.,.,-4
CCOc1ccccc1-c1c2cc(O)c(=O)cc-2oc2cc(O)c(O)cc12,13,16,-1,6,-2,.
Cc1c(C(=O)Oc2ccc(-c3cnc4ccccc4n3)cc2)cccc1[N+](=O)[O-],10,40*,0,12,-11,17
Nc1c(C(=O)O)ccc2c1C(=O)c1ccccc1C2=O,-2,0,1,1,4,13
COC(=O)CNc1c(-c2ccccn2)nc2ccc(Br)cn12,-5,-6,0,3,-11,47*
CCOC(=O)C1=C(C)OC(N)=C(C#N)C1c1cc(C)sc1C (configuration not stated),1,0,-4,-3,-1,8
CCOC(=O)c1sc(SC)c2c1CCCC2=O,.,.,.,.,.,2
CCCCC1=CC2=C(c3ccco3)C(=O)C(C)(OC(=O)c3ccc(OC)cc3)C(=O)C2=CN1CCOC (configuration not stated),.,.,.,.,.,18
NC(=O)/C(=C/c1ccco1)C(N)=S,.,.,.,.,.,86*
COc1cc(/C=C2\CC/C(=C\c3cc(OC)c(O)c(OC)c3)C2=O)cc(OC)c1O,37,50*,25,43*,18,-31
CCN(CC)C(=O)C1=C(C)NC(=O)NC1c1c(F)cccc1Cl (configuration not stated),-8,-14,-3,-1,-13,-4
O=c1cc(CN2CCN(c3ccc(F)cc3)CC2)nc2sccn12,-11,-6,0,0,-6,34*
CCOc1cc(-c2cc(-c3ccc(C)cc3)nc(N)c2C#N)ccc1O,-2,1,0,0,-1,30*
O=c1cc(CSc2nnc3ccccn23)c2c(ccc3ccccc32)o1,1,9,-3,0,-19,76*
COC(CNC(=O)c1cccnc1)OC,0,-1,-3,0,0,3
CN1CCN(C(=O)Cn2ncc3c([nH]c4ccccc43)c2=O)CC1,.,.,.,.,.,-1
O=C(CSc1nc(O)cc(=O)n1-c1ccccc1)Nc1nc2ccccc2s1,.,.,.,.,.,-2
Cc1ccc(C(=O)/C=C\C(=O)c2ccc(C)cc2)cc1,3,9,-3,-2,-4,-4
Cc1cc(C)n(CC(C)(O)c2ccccc2)n1 (configuration not stated),.,.,.,.,.,-1
CCCC1=NN2C(=N)/C(=C\c3ccc(SCc4ccco4)o3)C(=O)N=C2S1,-3,-11,-4,0,-5,70*
Cc1ccc(-c2ccccc2NC(=O)CCl)o1,0,0,0,0,-1,8
NC(=O)Cn1c(=O)n(Cc2ccco2)c(=O)c2c3c(sc21)CCCCC3,0,2,-2,-1,0,34*
COc1ccc(C2C=C(c3ccccc3)Nc3nc(NC(C)=O)nn32)cc1 (configuration not stated),-5,-9,-1,1,-6,58*
CCN1C(=O)[C@@H]2[C@@H](c3ccc(-c4ccc(F)cc4)cc3)N3CCCC[C@@]3(C(=O)OC)[C@@H]2C1=O,.,.,.,.,.,2
SMILES,Bcl-2 Bim block,Bfl-1 Bim block,Bcl-XL Bim block,Bcl-W Bim block,Bcl-B Bim block,BCLXL inh
Cc1ccc(C)c(N2CCN(CCN3CCCCC3)CC2)c1,.,.,.,.,.,0
O=c1nc2c(O)cccn2c2c1c(=O)[nH]c1ccccc12,24,36,47*,32,4,.
COc1cc(C=C(c2nc3ccccc3s2)c2nc3ccccc3s2)ccc1O,-5,-11,-6,-2,-8,41*
CCN(CC(=O)Nc1c(F)cccc1F)C(=O)c1ccc2ccccc2n1,.,.,.,.,.,3
Nc1cc(Nc2ccc(Br)cc2)nc(N)n1,.,.,.,.,.,53*
COc1ccc(C(O)(CC(C)C)C(CN2CCOCC2)c2ccccc2)cc1 (configuration not stated),.,.,.,.,.,47*
CSc1cccc(CN2CCC(n3nccc3NC(=O)C3CC3)CC2)c1,.,.,.,.,.,2
COCCNC(=O)c1c(N)n(CCC2=CCCCC2)c2nc3ccccc3nc12,0,1,-1,0,-8,50*
CC(C)c1ccccc1NS(=O)(=O)c1cccs1,.,.,.,.,.,1
O=C(O)c1ccc2c(c1)[C@@H]1C=CC[C@@H]1[C@H](c1ccccn1)N2,.,.,.,.,.,56*
COc1cccc(C2C=C(c3ccc(OC)cc3OC)Nc3nnnn32)c1 (configuration not stated),-2,0,0,0,-2,54*
